The results in this text go back to PubChem BioAssay AID1422 (Emory University Molecular Libraries Screening Center, 2008).

“And” between values parts separate entries of the source, which are not always exact repeats. Equal values may be shown once. In all, about 260,000 compounds went through this assay and about 1,300 (0.5%) were called active.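 The calls were made as follows: active = percent inhibition above 40 after rounding to a whole number; inactive = the rest.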 Many of the other results were omitted from the sample, so actives are more common in it than they were. The source holds several records for some structures; these can differ, active in one and inactive in another.

Prostaglandin E2 receptor EP2 subtype (Homo sapiens), sequence (P43116 whole entry, looked up): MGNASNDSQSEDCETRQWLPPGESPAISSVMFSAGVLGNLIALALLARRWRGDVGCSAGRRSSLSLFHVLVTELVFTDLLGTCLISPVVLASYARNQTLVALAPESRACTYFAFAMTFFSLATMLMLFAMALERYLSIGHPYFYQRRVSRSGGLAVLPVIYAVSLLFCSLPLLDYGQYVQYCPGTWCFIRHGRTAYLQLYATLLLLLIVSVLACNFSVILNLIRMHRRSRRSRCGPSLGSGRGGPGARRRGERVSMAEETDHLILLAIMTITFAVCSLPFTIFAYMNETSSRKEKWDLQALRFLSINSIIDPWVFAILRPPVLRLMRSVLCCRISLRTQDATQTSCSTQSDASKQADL

The assay has as its target Prostaglandin E2 receptor EP2 subtype (Homo sapiens) (UniProt P43116). Briefly: blockers of PGE2-driven EP2 cAMP signalling – TR-FRET cAMP, C6 glioma cells, primary screen (AID 1422).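 Also: rat C6 glioma host cells with rolipram phosphodiesterase inhibitor present; the protocol text gives 20 µM as final concentration.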 The following applies: C6 glioma cells expressing human EP2, cAMP TR-FRET; at 25 µM; stronger effect = higher value; cells stimulated with saturating PGE2. Background: TR-FRET usually uses a lanthanide donor and a delayed reading to cut background.
In the case of `Cc1ccc(-c2cc(N)c(=O)n(CC(=O)N3c4ccccc4CC3C)n2)o1` (stereo not drawn), the inhibition (in general, how much of the control response was suppressed) is 9.35% (inactive).

Consider `COc1ccc(OCCCC(=O)Nc2nc(-c3ccc(OC)cc3)cs2)cc1`, for which the inhibition was 12.9% (inactive).

As to `COc1ccccc1N=C1Sc2nc3cc4c(cc3cc2CN1CC1CCCO1)OCO4` (stereo not drawn), the inhibition was 9.09% (inactive).

Consider `O=C(NCc1noc(-c2ccccc2)n1)c1cc(-c2ccccn2)n[nH]1`, for which the inhibition was 4.63% (inactive).

In the case of `Cc1nc2c(c(=O)[nH]1)CCN(C(=O)Cn1c3ccccc3c3ccccc31)C2`, the inhibition is 7.09% (inactive).

As for `O=C(COC(=O)c1cccs1)Nc1ccccc1Cl`, the inhibition was 5.7% (inactive).

For the compound `COc1cc(OC)c(OC)cc1/C=N/Nc1ncnc2c1[nH]c1ccc(C)cc12`, the inhibition is 5.82% (inactive).

Take `Cc1ccc(CN(Cc2cc3c(C)cc(C)cc3[nH]c2=O)C(=O)NC2CCCCC2)cc1`: the inhibition was 8.55% (inactive).

On to `C[C@H]1O[C@@H](CC(=O)O)Cc2c1c(O)c1c(O)cc(-c3cc(=O)c4c(=O)c5c(c(=O)c=4c3=O)C[C@H](CC(=O)O)O[C@@H]5C)c(O)c1c2O`, for which the inhibition is 41.5% (active).

In the case of `CC1=CC(C)(C)N(C(=O)CSc2nccn2C)c2cc(C)ccc21`, the inhibition was 17.5% (inactive).

Regarding `COc1ccccc1C1(NC(=O)c2snnc2C)CCCC1`, the inhibition was 10.4% (inactive).

For the compound `CCN1CCN(CCNC(=O)c2ccc(/C=C3/Sc4ccccc4N(Cc4cccc(C)c4)C3=O)cc2)CC1`, the inhibition is 15.1% (inactive).

With `CC(C)(C)NC(=O)Cn1nnc(-c2ccc(N)cc2)n1`, the inhibition was 7.5% (inactive).

In the case of `Cc1ccc2[nH]c(=O)c(CN(Cc3ccccc3Cl)C(=O)N3CCCC3)cc2c1`, the inhibition was 11.3% (inactive).

Consider `CNc1ncnc2c1ncn2[C@@H]1O[C@H](CO)[C@H](O)C1O` (stereo partly drawn), for which the inhibition is 13.5% (inactive).

Turning to `CC1CCN(c2nc3c(c(=O)[nH]2)CCN(Cc2ccc(C(F)(F)F)cc2)C3)CC1`, the inhibition is 6.96% (inactive).

For the compound `COc1ccc(NS(=O)(=O)c2ccc(NC(=O)C(C)(C(F)(F)F)C(F)(F)F)cc2)nn1`, the inhibition is 14.1% (inactive).

With `CCc1cc2cc3c(cc2nc1SCC(=O)Nc1ccccc1Br)OCCO3`, the inhibition is 8.66% (inactive).

`Cc1ccc(NC(=O)CSc2nnc(-c3ccncc3)n2C2CCCCC2)c(C)c1`: the inhibition was 15.8% (inactive).

In the case of `Cc1ccc(NC=C2C(=O)OC(C)(C)OC2=O)cc1Cl`, the inhibition was 10% (inactive).

Regarding `Cc1cc2c(cc1C)NC1=C(N2)O[C@H](c2c[nH]c3ccc(COc4ccccc4)cc23)C1=O`, the inhibition is 56.3% (active).

On to `C/C(Cl)=C\CSc1nc(N2CCOCC2)c2c(c1C#N)CC(C)(C)OC2`, for which the inhibition was 9.2% (inactive).

Consider `Cc1nnc2sc(-c3ccc(NC(=O)c4ccc(Br)o4)cc3)nn12`, for which the inhibition was 15% (inactive).

`COc1ccc(NS(=O)(=O)c2ccc(NC(=S)NC(=O)/C=C/c3ccc(C)cc3)cc2)nn1`: the inhibition was 63.2% (active).

As for `Cc1ccc(C)c(N2C(=O)c3cccc4c(N(C)C)ccc(c34)C2=O)c1`, the inhibition was 8.88% (inactive).

For the compound `CC(Nc1nc(N2CCN(CCO)CC2)nc2ccccc12)c1ccccc1` (stereo not drawn), the inhibition was 7.4% (inactive).

As for `CCOc1ccc2[nH]c(=O)c(CN(Cc3ccc4c(c3)OCO4)C(=O)Nc3ccc(C)cc3)cc2c1`, the inhibition was 10.3% (inactive).

In the case of `COC(=O)c1ccc(Cn2nc([N+](=O)[O-])c(Cl)c2C)cc1`, the inhibition was 12.7% (inactive).

In the case of `ClC(Cl)(Cl)C(N1CCN(c2ccccc2)CC1)N1CCN(c2ccccc2)CC1`, the inhibition was 46.7% (active).

As to `CCN1/C(=C\c2ccc3ccccc3[n+]2CC)Sc2cc(C)ccc21`, the inhibition was 88.5% (active).

With `OC[C@@H]1O[C@H](n2cnc3c(SCc4ccccc4)ncnc32)[C@H](O)[C@H]1O`, the inhibition is 48.2% (active).

As to `CC1=CC(C)(C)N(C(=O)CSc2nnc(-c3ccccc3)o2)c2ccc(C)cc21`, the inhibition was 45.4% (active).

`CC(C)OCCCNC(=O)c1cc(Sc2ccc(F)cc2)nc2ccccc12`: the inhibition was 8.64% (inactive).

For `Cc1nn(CC(=O)Nc2cccc3ncccc23)c(=O)c2ccccc12`, the inhibition is 6.79% (inactive).

Turning to `NC1(C(=O)OCc2ccccc2)CCCC1`, the inhibition was 42.6% (active).

`CCOC(=O)c1cnc2[nH]c3ccccc3n2c1=O`: the inhibition was 4.64% (inactive).

For the compound `Cc1ccc2nc(-c3ccc(SCC(=O)Nc4cc(C)on4)nc3)[nH]c2c1`, the inhibition was 64.2% (active) and 20.1% (inactive).

Take `Cc1cccc2c(=O)c(C(=O)NN)c[nH]c12`: the inhibition was 5.35% (inactive).

Turning to `O=C(Nc1cccnc1)c1ccc(Cl)c([N+](=O)[O-])c1`, the inhibition is 3.46% (inactive).

For `CCc1cccc2cc3c(N)c(C(=O)Nc4cc(OC)ccc4OC)sc3nc12`, the inhibition was 5.34% (inactive).

With `CC(=O)C(C)n1c(CN2CCC(C)CC2)nc2c1c(=O)n(C)c(=O)n2C` (stereo not drawn), the inhibition was 7.13% (inactive).

With `CCc1ccc2nc3sc(C(=O)NCc4ccc5c(c4)OCO5)c(N)c3cc2c1`, the inhibition was 13.9% (inactive).

For the compound `C/C(=N/Nc1nc(-c2ccccc2)c(CC(=O)O)s1)c1ccccc1`, the inhibition is 11.6% (inactive).

With `Cc1ccccc1NC(=S)Nc1cccc([N+](=O)[O-])c1`, the inhibition is 10.2% (inactive).

As to `Cc1cc2nc(-c3ccc(SCC(=O)N4CCCCC4C)nc3)[nH]c2cc1C` (stereo not drawn), the inhibition was 12.4% (inactive).

`Cc1ccc(-c2nc3ccccc3[nH]c2=O)cc1`: the inhibition was 12.3% (inactive).

As to `Cc1ccc(C2C3=C(Nc4[nH]n(-c5ccccc5)c(=O)c42)c2ccccc2C3=O)cc1` (stereo not drawn), the inhibition was 10.2% (inactive).

As to `CCN(CC)CCCN1C(=O)C(O)=C(C(=O)c2ccc(C)o2)C1c1ccccc1F` (stereo not drawn), the inhibition is 13.9% (inactive).

`COc1cccc(/C=N/Nc2ncc(C(F)(F)F)cc2Cl)c1O`: the inhibition was 4.36% (inactive).

In the case of `COC(=O)c1c(NC(=O)Cc2cccs2)sc(C(=O)Nc2cccc(Cl)c2)c1C`, the inhibition is 8.6% (inactive).

`Cc1cc2ccccc2n1CCNC(=O)COc1ccc2ccccc2c1`: the inhibition was 73.2% (active).

Consider `N#CC1=C(N)Oc2cc(O)ccc2C1C1CCCCC1` (stereo not drawn), for which the inhibition was 7.43% (inactive).

As for `O=C(O)COc1c(Cl)cc(Cl)c2cccnc12`, the inhibition is 16.4% (inactive).
